Source: PubChem BioAssay (EPA / NIEHS)
Active and inactive are the calls of the source. How the source made its calls: active means hit-call score of the fitted dose curve at least 0.9, where 1 is the maximum; inactive means score below 0.9.

Columns and labels:
Settings in all cases: mRNA level, 48 h; actives raise or lower the signal
[1] = read-out: ABC Transporter (ABCC2), ABCC2 (gene 1244); test: LTEA_HepaRG_ABCC2: Life Technologies and Expression Analysis (LTEA) Assay for ABC Transporter (ABCC2) using HepaRG (AID 2283464)
In short: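 Gene expression of ABCC2 was determined by qRT-PCR in HepaRG cells exposed 48 h to chemicals (highest 100 uM, half-log dilutions). Activity was fitted in both directions relative to 0.5% DMSO vehicle.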

[2] = read-out: Broad substrate specificity ATP-binding cassette transporter ABCG2 (Homo sapiens) (UniProt Q9UNQ0); test: LTEA_HepaRG_ABCG2: Life Technologies and Expression Analysis (LTEA) Assay for ABC Transporter (ABCG2) using HepaRG (AID 2283465)
In short: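 ABCG2 transcript was quantified by TaqMan qRT-PCR against three housekeeping genes in HepaRG cells. Cells were treated in duplicate for 48 h across an 8-point half-log series up to 100 uM, with 0.5% DMSO vehicle. Gain or loss versus DMSO was fit.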

[3] = read-out: ATP-citrate lyase (ACLY), ACLY (gene 47); test: LTEA_HepaRG_ACLY: Life Technologies and Expression Analysis (LTEA) Assay for ATP-citrate lyase (ACLY) using HepaRG (AID 2283466)
In short: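 ACLY mRNA quantified by qRT-PCR on Fluidigm arrays against three housekeeping genes, after 48 h chemical treatment of HepaRG cells (top concentration 100 uM, half-log steps, 0.5% DMSO vehicle). Up- or down-regulation fitted relative to DMSO.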

[4] = read-out: Peroxisomal acyl-coenzyme A oxidase 1 (ACOX1) gene, ACOX1 (gene 51); test: LTEA_HepaRG_ACOX1: Life Technologies and Expression Analysis (LTEA) Assay for Peroxisomal acyl-coenzyme A oxidase 1 (ACOX1) gene using HepaRG (AID 2283467)
In short: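 ACOX1 transcript levels were quantified by TaqMan qRT-PCR against three housekeeping genes after 48 h chemical exposure of differentiated human HepaRG cells. Exposure used eight half-log steps topping at 100 uM, 0.5% DMSO vehicle, in duplicate. Bidirectional curve fits were made relative to DMSO.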

[5] = read-out: Alkaline Phosphatase, Placental (ALPP) gene, ALPP (gene 250); test: LTEA_HepaRG_ALPP: Life Technologies and Expression Analysis (LTEA) Assay for Alkaline Phosphatase, Placental (ALPP) gene using HepaRG (AID 2283468);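 on AC50: differentiated human HepaRG liver cells in serum-free induction medium; ALPP transcript by TaqMan qRT-PCR normalized to ACTB GAPDH and POLR2A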
In short: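 Expression of ALPP was quantified by qRT-PCR against three housekeeping genes in human HepaRG cultures treated for 48 h with an eight-point concentration series up to 100 uM. Activity in either direction was fitted relative to 0.5% DMSO.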

[6] = read-out: Bcl-2 (BAD) gene, BAD (gene 572); test: LTEA_HepaRG_BAD: Life Technologies and Expression Analysis (LTEA) Assay for Bcl-2 (BAD) gene using HepaRG (AID 2283469)
In short: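 Read-out: qRT-PCR of BAD mRNA, normalized to three housekeeping genes. Human HepaRG cultures got 48 h chemical exposure in 0.5% DMSO, duplicate eight-point half-log series topping at 100 uM. Gain or loss of signal fitted versus DMSO vehicle.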

[7] = read-out: Bcl-2 (BAX) gene, BAX (gene 581); test: LTEA_HepaRG_BAX: Life Technologies and Expression Analysis (LTEA) Assay for Bcl-2 (BAX) gene using HepaRG (AID 2283470)
In short: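 Human HepaRG cells treated in duplicate for 48 h across eight concentrations (max 100 uM, 0.5% DMSO); BAX expression measured by qRT-PCR.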

[8] = read-out: adenosine kinase (ADK) gene, ADK (gene 132); test: LTEA_HepaRG_ADK: Life Technologies and Expression Analysis (LTEA) Assay for adenosine kinase (ADK) gene using HepaRG (AID 2283471)
In short: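 Differentiated HepaRG cells dosed 48 h in serum-free induction medium, 0.5% DMSO vehicle, eight half-log concentrations from 100 uM, in duplicate. ADK mRNA by TaqMan qRT-PCR normalised to ACTB, GAPDH, POLR2A; bidirectional fit versus DMSO.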

[9] = read-out: Alpha-fetoprotein (AFP) gene, AFP (gene 174); test: LTEA_HepaRG_AFP: Life Technologies and Expression Analysis (LTEA) Assay for Alpha-fetoprotein (AFP) gene using HepaRG (AID 2283472);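 on AC50: AFP transcript by TaqMan qRT-PCR normalized to ACTB GAPDH and POLR2A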
In short: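 Measures AFP mRNA change in HepaRG after 48 h chemical exposure (8 half-log concentrations, highest 100 uM, 0.5% DMSO). Fold change relative to DMSO, fitted in both directions.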

BCL2L11 (gene 10018) = test: LTEA_HepaRG_BCL2L11: Life Technologies and Expression Analysis (LTEA) Assay for Bcl-2 (BCL2L11) gene using HepaRG (AID 2283473)
In short: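 Cells were plated, cultured 48 h, switched to serum-free induction medium, then dosed in duplicate for 48 h at eight half-log concentrations up to 100 uM. Lysates underwent RNA isolation and TaqMan qRT-PCR; gain or loss versus DMSO was fitted.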

Broad substrate specificity ATP-binding cassette transporter ABCG2 (Homo sapiens), sequence (Q9UNQ0 whole entry, looked up): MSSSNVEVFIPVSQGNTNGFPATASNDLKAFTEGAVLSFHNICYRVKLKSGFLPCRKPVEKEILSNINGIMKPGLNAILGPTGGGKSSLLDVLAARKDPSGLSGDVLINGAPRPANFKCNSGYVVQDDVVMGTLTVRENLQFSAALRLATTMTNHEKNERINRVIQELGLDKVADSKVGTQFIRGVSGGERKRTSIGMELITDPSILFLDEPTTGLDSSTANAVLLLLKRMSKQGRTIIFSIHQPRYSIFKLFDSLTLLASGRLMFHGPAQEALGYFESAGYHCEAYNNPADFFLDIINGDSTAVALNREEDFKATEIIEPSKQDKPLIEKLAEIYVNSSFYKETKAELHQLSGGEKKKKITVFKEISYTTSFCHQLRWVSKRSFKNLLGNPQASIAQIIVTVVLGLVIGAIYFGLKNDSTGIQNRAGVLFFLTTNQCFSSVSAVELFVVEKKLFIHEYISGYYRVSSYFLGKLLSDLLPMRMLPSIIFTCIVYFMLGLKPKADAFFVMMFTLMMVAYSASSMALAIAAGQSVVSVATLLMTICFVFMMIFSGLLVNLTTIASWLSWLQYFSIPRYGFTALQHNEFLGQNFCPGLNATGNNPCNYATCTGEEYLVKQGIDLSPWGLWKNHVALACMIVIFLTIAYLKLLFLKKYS

CCCCC(CC)C(=O)OCCOCCOCCOC(=O)C(CC)CCCC (stereo unspecified)
outcome [1]: inactive
outcome [2]: inactive
outcome [3]: inactive
outcome [4]: inactive
outcome [5]: inactive
outcome [6]: inactive
outcome [7]: inactive
outcome [8]: inactive
outcome [9]: inactive

CCc1ccc(O)c(C(C)(C)C)c1
outcome [1]: inactive
outcome [2]: inactive
outcome [3]: inactive
outcome [4]: inactive
outcome [5]: inactive
outcome [6]: inactive
outcome [7]: inactive
outcome [8]: inactive
outcome [9]: inactive

CC(=O)c1ccccc1
outcome [1]: inactive
outcome [2]: inactive
outcome [3]: inactive
outcome [4]: inactive
outcome [5]: inactive
outcome [6]: inactive
outcome [7]: inactive
outcome [8]: inactive
outcome [9]: inactive

NC(=O)N1c2ccccc2C=Cc2ccccc21
AC50 [1]: 37.8 µM (active)
outcome [2]: inactive
outcome [3]: inactive
outcome [4]: inactive
outcome [5]: inactive
outcome [6]: inactive
outcome [7]: inactive
outcome [8]: inactive
outcome [9]: inactive

c1ccc(C(O[C@@H]2CCCN(CCc3ccc4c(c3)OCO4)C2)c2ccccc2)cc1
AC50 [1]: 79.7 µM (active)
outcome [2]: inactive
outcome [3]: inactive
AC50 [4]: 75.9 µM (active)
AC50 [5]: 68.5 µM (active)
AC50 [7]: 80.1 µM (active)
AC50 [8]: 90.7 µM (active)
outcome [9]: inactive

CC(C)C(=O)Nc1ccc([N+](=O)[O-])c(C(F)(F)F)c1
AC50 [1]: 34.3 µM (active)
outcome [2]: inactive
AC50 [3]: 17.6 µM (active)
AC50 [4]: 72.4 µM (active)
AC50 [5]: 50 µM (active)
outcome [6]: inactive
AC50 [7]: 50 µM (active)
outcome [8]: inactive
AC50 [9]: 58.5 µM (active)

CCCCCCCCN(C)C
outcome [1]: inactive
outcome [2]: inactive
outcome [3]: inactive
outcome [4]: inactive
outcome [5]: inactive
outcome [7]: inactive
outcome [8]: inactive
outcome [9]: inactive

COS(C)(=O)=O
outcome [1]: inactive
outcome [2]: inactive
outcome [3]: inactive
outcome [4]: inactive
outcome [5]: inactive
outcome [7]: inactive
outcome [8]: inactive
outcome [9]: inactive

Cn1c(=O)c2[nH]cnc2n(C)c1=O
outcome [1]: inactive
outcome [2]: inactive
outcome [3]: inactive
outcome [4]: inactive
outcome [5]: inactive
outcome [7]: inactive
outcome [8]: inactive
outcome [9]: inactive

C[C@@H](Oc1ccc(CNC(=O)c2cccnc2Oc2ccc3c(c2)OCO3)c(F)c1)C(=O)O
outcome [1]: inactive
outcome [2]: inactive
outcome [3]: inactive
outcome [4]: inactive
outcome [5]: inactive
outcome [6]: inactive
outcome [7]: inactive
outcome [8]: inactive
outcome [9]: inactive

O=C(O)[C@H](O)[C@@H](O)C(=O)O
outcome [1]: inactive
outcome [2]: inactive
outcome [3]: inactive
outcome [4]: inactive
outcome [5]: inactive
outcome [6]: inactive
outcome [7]: inactive
outcome [8]: inactive
outcome [9]: inactive

O=C(O)c1cccc(C(=O)O)c1
outcome [1]: inactive
outcome [2]: inactive
outcome [3]: inactive
outcome [4]: inactive
outcome [5]: inactive
outcome [6]: inactive
outcome [7]: inactive
outcome [8]: inactive
outcome [9]: inactive
outcome (BCL2L11 (gene 10018)): inactive

OCCNCCO
outcome [1]: inactive
outcome [2]: inactive
outcome [3]: inactive
outcome [4]: inactive
AC50 [5]: 50 µM (active)
outcome [6]: inactive
outcome [7]: inactive
outcome [8]: inactive
AC50 [9]: 50 µM (active)

NC(=O)NN=Cc1ccc([N+](=O)[O-])o1
AC50 [1]: 50 µM (active)
outcome [2]: inactive
outcome [3]: inactive
outcome [4]: inactive
AC50 [5]: 0.468 µM (active)
outcome [7]: inactive
outcome [8]: inactive
outcome [9]: inactive

OC(CCl)CCl
outcome [1]: inactive
outcome [2]: inactive
outcome [3]: inactive
outcome [4]: inactive
outcome [5]: inactive
outcome [6]: inactive
outcome [7]: inactive
outcome [8]: inactive
outcome [9]: inactive
outcome (BCL2L11 (gene 10018)): inactive

OCc1ccccc1
outcome [1]: inactive
outcome [2]: inactive
outcome [3]: inactive
outcome [4]: inactive
outcome [5]: inactive
outcome [6]: inactive
outcome [7]: inactive
outcome [8]: inactive
outcome [9]: inactive
outcome (BCL2L11 (gene 10018)): inactive

Cc1nc(-c2ccccn2)ncc1C(=O)Nn1cc(C)c2cc(F)ccc21
AC50 [1]: 12.2 µM (active)
outcome [2]: inactive
outcome [3]: inactive
outcome [4]: inactive
AC50 [5]: 82.3 µM (active)
outcome [6]: inactive
outcome [7]: inactive
outcome [8]: inactive
AC50 [9]: 50 µM (active)
